# Assay outcomes (PubChem)
# FBPA coupling cs: coupling enzyme interference in Giardia aldolase counter-screen; coupling enzyme system counterscreen, AmpLite Red fluorescence; activity change, negative = inhibition, % at 58.2 µM, hits read low; hit rate 0.67% among 290,000; in the data active = activity change below about -30%
#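 Final compound at 57.5 uM, incubated 10 min at RT with coupling enzyme reagent (glyceraldehyde-3-phosphate), then 20 min with substrate and AmpLite Red detection. Fluorescence read at 525/598 nm; tests interference with the coupling assay, not aldolase inhibition.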
# Gal4-VP16 FLuc: Gal4-VP16 reporter inhibition counter-screen | Potency, µM (series often up to 53.6 µM), inactives show top-dose activity, negative = inhibition, actives largely listed as inhibitors | hit rate 3.5% among 310,000 | AID 2546 | Drosophila S2 Gal4-VP16 UAS-luciferase, luminescence, 20 h;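 also: Gal4-VP16 expression switched on by copper sulfate through the metallothionein promoter; potency is read from the fitted curve at half-maximal effect; nearly all actives have a fitted effect of over 50% in size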
# GALK inhibitor: galactokinase (human) inhibition; P51570; Purified GALK, Kinase-Glo residual ATP luminescence; Potency, µM (titrated, usually from 57.5 µM), without a hit: top-dose activity change, negative = inhibition, most hits filed as inhibitors; hit rate 0.007% among 270,000; also: potency is read from the fitted curve at half-maximal effect
#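 GALK at 5 nM final was combined with compound, 35 uM ATP and 100 uM galactose in HEPES pH8.0 with MgCl2 and DTT. The reaction ran one hour at room temperature before luminescent ATP detection.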
# rTrxR1 inhibitor: rat TrxR1 inhibition. Potency, µM (highest dose often 114 µM), for the others: top-dose activity change, negative = inhibition, actives largely listed as inhibitors. recombinant rTrxR1, NADPH fluorescence consumption, selenite substrate. O89049. hit rate 1% among 390,000; also: potency is read from the fitted curve at half-maximal effect; nearly all actives have a fitted effect of over 65% in size
#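 Rat TrxR1 (90 nM in the dispensed reagent) was pre-reduced with 400 uM NADPH for 5 min at room temperature, then incubated with compound for 15 min. After 400 uM selenite was added, NADPH fluorescence (Ex 340/Em 450 nm) was followed for 8 min.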
# RORg inh: inhibitors of mouse ROR gamma transcriptional activity | P51450 | Drosophila S2 Gal4-RORgamma UAS-luciferase reporter, 20 h | Potency, µM (doses to about 53.6 µM), inactives show top-dose activity change, negative = inhibition, hits mostly inhibitors | hit rate 5.4% among 310,000 | AID 2551; also: potency is read from the fitted curve at half-maximal effect; nearly all actives have a fitted effect of over 60% in size
# Target sequence (P51450 whole entry, looked up, the tested form may be a part): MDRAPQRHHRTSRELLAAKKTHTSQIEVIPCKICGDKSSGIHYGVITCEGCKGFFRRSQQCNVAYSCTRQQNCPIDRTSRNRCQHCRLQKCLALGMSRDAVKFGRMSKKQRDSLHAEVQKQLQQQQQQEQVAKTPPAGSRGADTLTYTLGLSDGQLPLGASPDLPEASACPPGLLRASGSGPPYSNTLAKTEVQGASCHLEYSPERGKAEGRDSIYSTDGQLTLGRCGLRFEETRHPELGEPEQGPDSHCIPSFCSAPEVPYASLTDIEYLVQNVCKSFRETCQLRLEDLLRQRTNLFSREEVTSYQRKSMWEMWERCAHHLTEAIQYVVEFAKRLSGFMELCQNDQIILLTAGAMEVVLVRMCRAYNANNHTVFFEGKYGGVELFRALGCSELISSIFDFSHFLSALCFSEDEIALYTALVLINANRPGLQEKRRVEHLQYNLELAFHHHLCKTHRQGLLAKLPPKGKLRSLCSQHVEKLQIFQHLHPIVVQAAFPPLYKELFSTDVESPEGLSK
#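 Compounds are pin-transferred onto Drosophila Schneider cells expressing a copper-inducible Gal4–ROR gamma transactivation domain fusion. After 1 hr, copper sulfate is added to 700 uM final; luciferase is read 20 hr later.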
# TrxR1 substrate: substrates of rat thioredoxin reductase 1; O89049; purified TrxR1 substrate turnover, NADPH consumption readout; Potency, µM (highest dose often 114 µM), without a hit: at the highest dose activity change, negative = substrate turnover; hit rate 0.01% among 390,000; also: potency is read from the fitted curve at half-maximal effect; nearly all actives have a fitted effect of over 50% in size
#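 Rat TrxR1, dispensed at 90 nM, was prereduced with 400 uM NADPH (final) for 5 min at ~22 deg C, then incubated with compound 15 min before 400 uM selenite. A first-read NADPH fluorescence drop versus no-compound background flagged substrates.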
# An asterisk follows results filed as active; ? = inconclusive; . = no result given; [ ] = dose if it differs, or a comment. Shown are actives, neighbours in structure and some others; about 5.9% of the full set was active somewhere. Unless noted, calls follow the shape of the dose curve; as a rule, active = well fitted curve in the direction sought with a large enough effect; inconclusive = small, poorly fitted or top-dose-only effect, or another doubt; inactive = no such curve, though single readings can be large; an effect the other way counts as inactive or inconclusive. % is scaled to controls: 0 for no effect and ±100 for the full control effect.
SMILES,FBPA coupling cs,Gal4-VP16 FLuc,GALK inhibitor,rTrxR1 inhibitor,RORg inh,TrxR1 substrate
CSc1ccccc1NC(=S)Nc1cccc(C(F)(F)F)c1,0.4,?,0.8%,?,-108.6%,1.8%
Cc1nn(C(C)C(=O)NCCCN2CCCCCC2)c(=O)c2c1sc1ccccc12 (stereo unspecified),.,0.6%,-13.1%,50.1µM*,-31.7%,1.5%
O=C(NC1=NCCS1)c1cc(-c2cccs2)nc2ccccc12,1.1,?,3.3%,24.8%,25.1µM*,47.8%
O=C(Nc1ccccc1F)Nc1cc(S(=O)(=O)N2CCOCC2)ccc1N1CCCC1,0.3,14.4%,0.6%,10.0%[57.1 µM],20.8%,8.6%[57.1 µM]
CC(=O)c1ccc(NC(=O)CSc2nnc(-c3ccncc3)o2)cc1,.,.,.,-9.1%,.,-11.3%
C=CCc1cccc(/C=N/n2cnnc2)c1O,-1.1,-11.6%[0.365 µM],1.0%,-6.5%,7.08µM*,-4.8%
c1ccc(Nc2nc(-c3cccs3)cs2)nc1,0.0,?,2.4%,1.9%[57.1 µM],?,0.1%[57.1 µM]
O=C(O)CCC(=O)N1CCN(S(=O)(=O)c2ccc3ccccc3c2)CC1,7.7,-1.7%,0.1%,26.2%[57.1 µM],2.3%,-8.3%[57.1 µM]
COc1ccc(N2C(=O)CC(NCC#N)C2=O)cc1 (stereo unspecified),-0.8,2.5%,-0.6%,31.6µM*,-13.5%,1.3%
CCc1c(C)sc(NC(=S)Nc2cccnc2)c1C(=O)OC,-9.1,6.31µM*,-0.2%,-46.0%,3.55µM*,10.6%[57.1 µM]
Cc1ccc(S(=O)(=O)NCc2ccncc2)cc1,-0.1,7.94µM*,1.0%,16.3%,-14.9%,9.2%
CC(=O)N1CCN(C(=S)NC(=O)C23CC4CC(CC(C4)C2)C3)CC1,-3.4,-20.7%,0.0%,12.3%,14.1µM*,3.9%
COc1ccc(S(=O)(=O)N2CCN(C(=O)/C=C/c3ccco3)CC2)cc1,.,.,.,12.6µM*,.,-1.6%
C=CCOc1ccc(/C=N\NC(N)=S)cc1,-2.8,24.4%,0.3%,-15.6%,32.0%,-11.4%
C=CCOC(=O)c1cc(-c2ccc(/C=C3\C(=O)NC(=O)C(C#N)=C3C)o2)ccc1Cl,-9.1,-3.5%,-8.1%,?,25.3%,-10.3%
CC1CCCCC1NC(=S)NC(=O)c1cccs1 (stereo unspecified),-5.0,12.6µM*,-1.8%,?,1.58µM*,-1.3%
CCCCCCN1Cc2ccccc2C1,-0.4,7.0%,-2.0%,1.4%[57.1 µM],-8.9%,-11.9%
C[C@H]1O[C@@H](O[C@H]2[C@@H](O)C[C@H](O[C@H]3[C@@H](O)C[C@H](O[C@H]4CC[C@@]5(C)[C@H](CC[C@@H]6[C@@H]5C[C@@H](O)[C@]5(C)[C@@H](C7=CC(=O)OC7)CC[C@]65O)C4)O[C@@H]3C)O[C@@H]2C)C[C@H](O)[C@@H]1O,4.2,-7.8%,3.1%,17.0%,1.58µM*,7.5%
CC(/C=N/NC(=O)c1ccncc1)=C\c1ccc(C(C)C)cc1,2.3,-0.1%,-0.8%,31.0%,-6.6%,39.8%
CCCCNC(=S)NNc1c(Cl)cc(Cl)cc1Cl,-2.6,5.01µM*,8.2%,13.9%[57.1 µM],2.51µM*,6.7%[57.1 µM]
Clc1cccc(CSc2nnc(-c3cccnc3)n2Cc2ccco2)c1,-20.3,?,-0.2%,-32.8%,15.8µM*,-6.1%
CC(=O)Oc1c(Br)cc(N(C(C)=O)S(=O)(=O)c2ccccc2)c2ccccc12,-45.2*,?,-0.8%,-29.0%,3.9%[1.91 µM],?
COc1cc2[nH]c(=S)n(C3CC3)c(=O)c2cc1OC,1.5,17.8µM*,-0.5%,3.0%[57.1 µM],3.55µM*,-1.5%
Cc1ccc(NCC(=O)c2ccccc2)cc1Cl,-0.8,-1.6%,-1.7%,6.8%,6.1%,-3.6%
CCCn1c(NCc2ccccn2)nc2ccccc21,1.0,-60.8%,0.5%,6.7%,14.1µM*,1.0%
SMILES,FBPA coupling cs,Gal4-VP16 FLuc,GALK inhibitor,rTrxR1 inhibitor,RORg inh,TrxR1 substrate
CCN(CC)CCN(C(=O)CCOc1ccccc1)c1nc2c(F)cc(F)cc2s1,1.8,-20.3%,-2.6%,11.2µM*,1.5%,2.1%
Cc1ccc(NC(=S)c2ccc(N(C)C)cc2)cc1,0.8,?,2.6%,-2.1%,10µM*,-2.4%
COc1cc(OC)cc(N2CC(C)(C)C2=O)c1,5.1,19.6%,-0.8%,13.7%[57.1 µM],11.7%,-2.5%[57.1 µM]
Cc1ccc(S(=O)(=O)ON2C(=O)c3cccc4cccc(c34)C2=O)cc1,0.1,6.8%,0.7%,140.8%,?,72.8%
C/C(N=Nc1nc2ccccc2s1)=N\Nc1ccccc1O,-1.2,-4.1%,0.9%,10.1%,8.91µM*,-1.3%
Cc1cc(C)c(C(N)=O)c(Nc2cccc3ccccc23)n1,-27.6,?,-10.6%,12.4%[57.1 µM],2.82µM*,3.5%[57.1 µM]
O=C(NN=C1CCCC1)c1ccc(O)cc1O,.,11.2µM*,-5.7%,18.9%,7.94µM*,3.1%
COc1ccc(C(=O)NC2=NCCS2)cc1S(=O)(=O)N1CCCCC1C (stereo unspecified),0.5,-2.3%,7.0%,15.6%[57.1 µM],14.1µM*,3.7%[57.1 µM]
CCOc1ccc(C(=O)C2CCN(CC(=O)Nc3nccs3)CC2)cc1,-4.4,?,-0.4%,12.2%,18.2%,-0.3%
CC1CCCN(C(=O)Cn2nnc(-c3ccc(F)cc3)n2)C1 (stereo unspecified),0.4,19.6%,-2.5%,1.0%[57.1 µM],-3.8%,-2.0%[57.1 µM]
COc1cc(O)ccc1C=O,-2.0,0.5%,1.5%,9.5%,8.6%,-9.8%
O=C(NC(=S)Nc1ccc(NC(=O)c2ccccc2)cc1)c1ccc(F)cc1,.,-2.5%,6.4%,-2.1%,-39.1%,2.7%
CSCCC(NC(=O)c1cc(S(=O)(=O)N2CCOCC2)ccc1C)c1nc2ccccc2[nH]1 (stereo unspecified),.,.,.,4.2%,.,-3.1%
COc1cccc(CNS(=O)(=O)c2ccc(S(=O)(=O)N3CCCC3)cc2)c1,-53.4*,?,0.4%,-0.3%[57.1 µM],22.2%,2.4%[57.1 µM]
CC(=NNC(=O)c1cc(C)oc1C)c1ccc(Br)s1,.,.,.,-7.4%,.,-6.8%
Cc1ccccc1N1C(=O)c2sc3nc4c(c(=O)n3c2C1=O)CCC4,-3.6,-4.4%,0.0%,8.91µM*,-1.5%,-8.6%
O=C(C#Cc1ccccc1)c1cccc([N+](=O)[O-])c1,1.4,6.31µM*,0.4%,0.1µM*,5.62µM*,-3.6%
O=C(Nc1ccc(N2CCN(Cc3ccccc3F)CC2)cc1)c1ccc([N+](=O)[O-])o1,.,?,7.8%,21.5%,0.8%,1.7%
CN(C(=O)COC(=O)c1cc([N+](=O)[O-])ccc1N1CCCC1)C1CCS(=O)(=O)C1 (stereo unspecified),-1.0,-12.4%,-2.9%,18.5%[57.1 µM],-1.9%,-2.0%[57.1 µM]
O=C(NCc1cccnc1)NC1CC(=O)N(c2ccc3c(c2)OCCO3)C1 (stereo unspecified),0.5,-0.1%,6.3%,12.0%,-6.7%,6.4%
CC1(c2ccccc2)CC(C)(C)N2C(=O)Cc3cccc1c32 (stereo unspecified),-3.3,-6.6%,-0.8%,-3.6%,21.8%,3.0%[57.1 µM]
